{"source": "PubChem BioAssay AID463173", "about": "(ICCB-Longwood Screening Facility, Harvard Medical School, 2010)", "note": "Screen size: about 52,000 compounds; about 4,300 (8.3%) were called active. Rule as the data show it: active = survival mostly below about 52% (no sharp cut-off); inactive = mostly above about 56%. What follows is part of a selection rich in actives, with near analogues and random picks from the rest."}
{"system": "DeltatarO mutant", "assay": "growth inhibition of S. aureus wild type versus tarO mutant, primary screen, teichoic acid synthesis inhibitors, RN4220, OD600 (AID 463173)", "settings": "OD600, 18 h, hits give low values, screened at 18.75 µg/mL (by protocol)"}
{"smiles": "Cc1ccc(NC(=O)Cn2c(=O)n(CCCCC(=O)NCc3ccccc3Cl)c(=O)c3ccccc32)cc1", "survival": "83% (inactive)"}
{"smiles": "CC1=C(C(=O)Nc2c(C)cc(C)cc2C)C2(CCN(C(C)C)CC2)OC1=O", "survival": "112% (inactive)"}
{"smiles": "COC(=O)c1ccc(Cn2c(SCC(=O)NCc3ccccc3)nc3ccccc32)cc1", "survival": "102% (inactive)"}
{"smiles": "CSc1nc2c(sc3ccccc32)c(=O)n1Cc1ccc(C)cc1", "survival": "96% (inactive)"}
{"smiles": "COc1ccc(C2C=C(c3ccc(Cl)cc3)Nc3nc(NC(=O)CCC(=O)O)nn32)cc1", "note": "(centres undefined)", "survival": "74% (inactive)"}
{"smiles": "CCCNC(=O)CCSc1nc(-c2ccc3c(c2)OCO3)cc(C(F)(F)F)n1", "survival": "68% (inactive)"}
{"smiles": "Cc1cccc(C)c1NC(=O)c1ccc2nc(CCc3ccccc3)oc2c1", "survival": "69% (inactive)"}
{"smiles": "CCOC(=O)c1c(C)oc2nc(C)nc(NCC3CCN(Cc4ccc(F)cc4)CC3)c12", "survival": "102% (inactive)"}
{"smiles": "COC(=O)c1cc2oc(C)cc2n1Cc1ccc(Br)cc1F", "survival": "75% (inactive)"}
{"smiles": "COc1ccc(-c2[nH]c(-c3ccc(O)cc3)nc2-c2ccccc2)cc1", "survival": "3% (active)"}
{"smiles": "COc1cccc(NC(=O)CSc2nnc3scc(-c4ccc(Cl)cc4)n23)c1", "survival": "52% (inactive)"}
{"smiles": "COc1ccc(NC(=O)CSc2nc(-c3ccco3)cc(C(F)(F)F)n2)cc1", "survival": "86% (inactive)"}
{"smiles": "COc1cccc(C(=O)N(Cc2cccnc2)c2nc3c(OC)ccc(C)c3s2)c1OC", "survival": "73% (inactive)"}
{"smiles": "CCOc1c(Cl)cc(CNc2ccc3[nH]c(=O)[nH]c3c2)cc1OC", "survival": "95% (inactive)"}
{"smiles": "Cc1cccc(-c2nnc(SCC(=O)N3CCCc4ccccc43)o2)c1", "survival": "11% (active)"}
{"smiles": "CCOC(=O)c1ccc(NC(=O)CSc2c3c(nc4cc(Cl)ccc24)CCCC3)cc1", "survival": "68% (inactive)"}
{"smiles": "CCOc1cc(C(=O)Nc2cccc3cccnc23)cc(OCC)c1OCC", "survival": "10% (active)"}
{"smiles": "O=C1c2ccccc2C(=O)N1COc1cccc2cccnc12", "survival": "97% (inactive)"}
{"smiles": "COc1cccc(NC(=O)Cn2c(=O)n(CC(=O)NCc3ccc(C)cc3)c(=O)c3sccc32)c1", "survival": "77% (inactive)"}
{"smiles": "CC1CCN(c2nc3ccccc3nc2C(F)(F)F)CC1", "survival": "75% (inactive)"}
{"smiles": "CCCSc1oc(-c2cccs2)nc1S(=O)(=O)c1ccc(Cl)cc1", "survival": "65% (inactive)"}
{"smiles": "CN1CCN(Cc2nc(N)nc(Nc3ccccc3)n2)CC1", "survival": "70% (inactive)"}
{"smiles": "Cc1ccc2[nH]c(CSc3nnc(NC(=O)COc4ccccc4)s3)cc(=O)c2c1", "survival": "82% (inactive)"}
{"smiles": "Nc1nonc1-c1nc2ccccc2n1Cc1cccc(Cl)c1", "survival": "80% (inactive)"}
{"smiles": "Cc1ccc2c(=O)cc(C(=O)Nc3ccc(S(=O)(=O)N4CCCCCC4)cc3)oc2c1", "survival": "106% (inactive)"}
{"smiles": "Cc1nc2sc(C)c(C)n2c(=O)c1S(=O)(=O)N1CCN(c2ccccc2F)CC1", "survival": "68% (inactive)"}
{"smiles": "CCC(=O)N1CCc2cc(S(=O)(=O)NC(CC(C)C)C(=O)NCc3ccc(F)cc3)ccc21", "note": "(centres undefined)", "survival": "80% (inactive)"}
{"smiles": "Cc1ccnc(NS(=O)(=O)c2ccc(NC(=O)c3cc(=O)c4ccc(C)c(C)c4o3)cc2)n1", "survival": "78% (inactive)"}
{"smiles": "CCc1ccc(S(=O)(=O)Nc2ccc3c(c2)sc(=O)n3C)cc1", "survival": "91% (inactive)"}
{"smiles": "COc1ccc(CCNC(=O)CCc2c(C)nc3c(c(C)nn3-c3ccc(C)c(C)c3)c2C)cc1OC", "survival": "57% (inactive)"}
{"smiles": "Cc1ccc(NC(=O)c2cc(S(=O)(=O)NCCC3=CCCCC3)ccc2F)cc1C", "survival": "20% (active)"}
{"smiles": "O=C(CSc1ncc2c(n1)-c1cc(Cl)ccc1N(Cc1ccccc1)S2(=O)=O)NCCc1ccccc1", "survival": "89% (inactive)"}
{"smiles": "Cc1c(C(=O)N(Cc2cccc(F)c2)C2CCS(=O)(=O)C2)oc2cc(Br)ccc12", "note": "(centres undefined)", "survival": "63% (inactive)"}
{"smiles": "COc1cccc(C(=O)n2nc(-c3cccnc3)nc2NCc2ccc(F)cc2)c1", "survival": "71% (inactive)"}
{"smiles": "CCN(c1ccccc1)S(=O)(=O)c1nnc(NC(=O)c2ccco2)s1", "survival": "39% (active)"}
{"smiles": "O=C(CC(c1cccs1)N1Cc2ccccc2C1=O)Nc1ccc(F)c(Cl)c1", "note": "(centres undefined)", "survival": "83% (inactive)"}
{"smiles": "CN(Cc1ccccc1)c1ccc(-c2nc(-c3ccncc3)no2)cc1[N+](=O)[O-]", "survival": "63% (inactive)"}
{"smiles": "COc1ccc(C)cc1NC(=O)c1cc2c(=O)n3cccc(C)c3nc2s1", "survival": "86% (inactive)"}
{"smiles": "CC(C)Cn1cc(NC(=O)N2CCN(c3cccc(C(F)(F)F)c3)CC2)c2ccccc2c1=O", "survival": "77% (inactive)"}
{"smiles": "Cc1ccc(-c2nn(-c3ccccc3)c3c2cnc2ccccc23)cc1C", "survival": "68% (inactive)"}
{"smiles": "COc1ccccc1N1CCN(C(=O)Cc2c(C(=O)O)c(C)cn2C)CC1", "survival": "-5% (active)"}
{"smiles": "Cc1ccc(-n2nc(C)c3c(C)c(CCC(=O)NCc4ccc(Cl)cc4)c(C)nc32)cc1", "survival": "89% (inactive)"}
{"smiles": "COc1ccccc1NC(=O)CN1C(=O)c2cccc3cccc1c23", "survival": "62% (inactive)"}
{"smiles": "Cc1cccc(NC(=O)C(=O)NCC(c2cccnc2)N2CCc3ccccc3C2)c1C", "note": "(centres undefined)", "survival": "86% (inactive)"}
{"smiles": "CCOC(=O)c1ccc(N2C(=O)c3[nH]nc(-c4ccccc4)c3C2c2ccc(CC)cc2)cc1", "note": "(centres undefined)", "survival": "100% (inactive)"}
{"smiles": "Cc1cccc(OCC(=O)Nc2ccc(NC(=O)c3ccco3)cc2)c1", "survival": "83% (inactive)"}
{"smiles": "COc1ccc(NC(=O)CCNS(=O)(=O)c2ccc3c(c2)CCCC(=O)N3)cc1", "survival": "101% (inactive)"}
{"smiles": "CC1CCN(C(=O)c2cccc(Cl)c2)CC1", "survival": "93% (inactive)"}
{"smiles": "O=C(CSc1nnc(-c2ccco2)o1)NC(c1ccccc1)c1ccccc1", "survival": "61% (active)"}
{"smiles": "Cc1ccc(-n2nc(C)c3c(C(=O)Nc4ccccc4C(F)(F)F)cc(C)nc32)cc1", "survival": "95% (inactive)"}
{"smiles": "Cc1oc(-c2ccccc2F)nc1CSCC(=O)NCCc1ccccc1", "survival": "94% (inactive)"}
{"smiles": "CC(=O)c1cccc(Nc2ncnc3c2cnn3C)c1", "survival": "67% (inactive)"}
{"smiles": "Cc1cccc(CC(=O)NC2CC(=O)N(c3ccc4c(c3)OCCO4)C2)c1", "note": "(centres undefined)", "survival": "72% (inactive)"}
{"smiles": "CCOC(=O)c1c(NC(=O)c2cc(=O)c3c(C)cc(C)cc3o2)sc(C)c1C", "survival": "61% (inactive)"}
{"smiles": "COc1ccccc1OCc1nc(C#N)c(NCc2ccc(C)cc2)o1", "survival": "83% (inactive)"}
{"smiles": "COC(=O)c1ccc(NC(=O)Cn2cnc3c2c(=O)n(C)c(=O)n3C)cc1", "survival": "80% (inactive)"}
{"smiles": "CCC(C(=O)NC1CCCC1)N(C(=O)Cn1nnc(-c2ccc(C)cc2)n1)c1ccc2c(c1)OCCO2", "note": "(centres undefined)", "survival": "90% (inactive)"}
{"smiles": "O=C(NCCc1ccc(Cl)cc1)c1cc(-c2ccc(Cl)cc2)n[nH]1", "survival": "68% (inactive)"}
{"smiles": "Cc1ccc(OCCCC(=O)Nc2sc3c(c2C(N)=O)CCC(C)C3)cc1", "note": "(centres undefined)", "survival": "159% (inactive)"}
{"smiles": "COC(=O)c1ccc(Cl)cc1NC(=O)Nc1nnc(N(C)C2CCCCC2)s1", "survival": "81% (inactive)"}
{"smiles": "CC1CCc2nc3ncn(Cc4ccccc4F)c(=O)c3cc2C1", "note": "(centres undefined)", "survival": "66% (inactive)"}
{"smiles": "CCc1ccc(-c2nc(CN3CCCC(C(=O)N4CCN(c5cc(Cl)ccc5C)CC4)C3)c(C)o2)cc1", "note": "(centres undefined)", "survival": "70% (inactive)"}
{"smiles": "O=C(CN1C(=O)COc2ccc(S(=O)(=O)N3CCCCCC3)cc21)Nc1cccc(Cl)c1", "survival": "60% (inactive)"}
{"smiles": "Cc1ccccc1Cn1nnc2c(=O)[nH]c(C3CCN(C(=O)c4ccccc4Cl)CC3)nc21", "survival": "17% (active)"}
{"smiles": "COc1ccc(-c2nc3ccccc3o2)cc1NC(=O)C(C)Oc1ccc(Cl)cc1Cl", "note": "(centres undefined)", "survival": "38% (active)"}
{"smiles": "COc1ccc(Cl)cc1NC(=O)Cn1nc(C(F)(F)F)c2c1CCCC2", "survival": "35% (active)"}
{"smiles": "O=C(CCN1C(=O)CSC1=O)Nc1ccccc1", "survival": "114% (inactive)"}
{"smiles": "CCCC1=Nc2cc(C(=O)NCc3ccc(OC)cc3)ccc2Sc2ccc(C)cc21", "survival": "70% (inactive)"}
{"smiles": "O=C(O)c1ccc(NCc2nc3ccccc3n2CCOc2ccccc2Cl)cc1", "survival": "59% (inactive)"}
{"smiles": "Cc1ccc(S(=O)(=O)N2CCCc3cc(NS(=O)(=O)c4ccc(C)c(C)c4)ccc32)cc1", "survival": "67% (inactive)"}
{"smiles": "COc1ccc(CNC(=O)Cn2nc3c(cc2=O)CCCC3)cc1", "survival": "46% (active)"}
{"smiles": "N#C/C(=C/c1ccc(Cl)cc1)c1nc(-c2ccc(Br)cc2)cs1", "survival": "65% (inactive)"}
{"smiles": "Cc1cc(C(=O)Nc2cccc(C)c2C)c2c(C)nn(-c3cccc(F)c3)c2n1", "survival": "94% (inactive)"}
{"smiles": "CCNC(=O)c1ccc(NC(=O)N2CCCCc3ccccc32)cc1", "survival": "102% (inactive)"}
{"smiles": "Cc1ccc(NS(=O)(=O)c2ccc3c(c2)CC(=O)N3)cc1Cl", "survival": "47% (active)"}
{"smiles": "CCOC(=O)CC1c2cc(OCC)c(OCC)cc2CCN1C(=O)Nc1cccc(Cl)c1", "note": "(centres undefined)", "survival": "41% (active)"}
{"smiles": "Cc1cc(C)c2oc(-c3cccc(NC(=O)c4cc5ccccc5o4)c3)nc2c1", "survival": "36% (active)"}
{"smiles": "CSc1ncc2c(n1)-c1ccccc1N(Cc1ccc(Cl)cc1)S2(=O)=O", "survival": "98% (inactive)"}
{"smiles": "Cc1ccc(-n2ncc(C(=O)N3CCN(c4ccccn4)CC3)c2C2CCN(C(=O)OC(C)(C)C)CC2)cc1", "survival": "81% (inactive)"}
{"smiles": "NC(=O)CN1c2cccc3cccc(c23)S1(=O)=O", "survival": "104% (inactive)"}
{"smiles": "Cc1oc(-c2ccccc2F)nc1CS(=O)(=O)CC(=O)N1CCN(c2ccccc2)CC1", "survival": "77% (inactive)"}
{"smiles": "CC(CNC(=O)CCCn1c(=O)c2cccn2c2cccnc21)c1ccccc1", "note": "(centres undefined)", "survival": "95% (inactive)"}
{"smiles": "CCOc1ccccc1CN1CCc2nc(N3CCN(C)CC3)ncc2C1", "survival": "-2% (active)"}
{"smiles": "CCC1(c2ccccc2)NC(=O)NC1=O", "note": "(centres undefined)", "survival": "98% (inactive)"}
{"smiles": "CC(C)(C)C1CCc2c(sc(NC(=O)c3cccc(Cl)c3)c2C(N)=O)C1", "note": "(centres undefined)", "survival": "70% (inactive)"}
{"smiles": "COc1cccc(C2C3CN(C(C)=O)CC=C3C(C#N)=C(N)C2(C#N)C#N)c1", "note": "(centres undefined)", "survival": "93% (inactive)"}
{"smiles": "Cc1cccc(NC(=O)c2ccc(-n3c(C)nnc3C)cc2)c1", "survival": "88% (inactive)"}
{"smiles": "Cc1ccc(C(=O)Nc2nc(-c3nnn(-c4cccc(Cl)c4C)c3C)ns2)cc1C", "survival": "124% (inactive)"}
{"smiles": "O=C(CCn1cnc2onc(-c3ccc(F)cc3)c2c1=O)N1CCN(c2ccc(F)cc2)CC1", "survival": "77% (inactive)"}
{"smiles": "Cc1noc(C)c1S(=O)(=O)Nc1ccc(C(=O)Nc2ccc(C(C)C)cc2)cc1", "survival": "52% (active)"}
{"smiles": "Cc1ccc(-n2nc(C(=O)N3CCC(C)CC3)c(=O)n(C)c2=O)cc1", "survival": "86% (inactive)"}
{"smiles": "O=C(Nc1noc2ccccc12)c1c(F)cccc1F", "survival": "87% (inactive)"}
{"smiles": "Cc1cc(C)cc(NC(=O)Cn2c(=O)n(C(C)C)c(=O)c3oc4ccccc4c32)c1", "survival": "48% (inactive)"}
{"smiles": "CCOC(=O)c1c(NC(=O)COc2cc(C)ccc2C(C)C)sc(C)c1C", "survival": "63% (inactive)"}
